According to PubChem BioAssay (EPA / NIEHS):
Records with an inconclusive call do not appear. Active and inactive are the calls of the source. Rule for the calls: active = hit-call score of the fitted dose curve at least 0.9, where 1 is the maximum; inconclusive = response in the unintended direction; inactive = score below 0.9.

Target: rat Opioid Receptor, Non-selective Binding, Oprm1 (gene 25601) (UniProt P33535)
Assay: NVS_GPCR_rOpiate_NonSelective: NovaScreen (NVS) G Protein-Coupled Receptor Assay for rat Opioid Receptor, Non-selective Binding (AID 2283318)
Method in brief: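 Rat forebrain membranes, cell-free radioligand binding with filter-based scintillation counting, read 1.5 h after dosing. Primary screen in duplicate at 25 uM; actives retested in concentration series. Loss of signal versus DMSO baseline scored.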

Sequence of rat Opioid Receptor, Non-selective Binding, Oprm1 (gene 25601) (P33535 whole entry, looked up): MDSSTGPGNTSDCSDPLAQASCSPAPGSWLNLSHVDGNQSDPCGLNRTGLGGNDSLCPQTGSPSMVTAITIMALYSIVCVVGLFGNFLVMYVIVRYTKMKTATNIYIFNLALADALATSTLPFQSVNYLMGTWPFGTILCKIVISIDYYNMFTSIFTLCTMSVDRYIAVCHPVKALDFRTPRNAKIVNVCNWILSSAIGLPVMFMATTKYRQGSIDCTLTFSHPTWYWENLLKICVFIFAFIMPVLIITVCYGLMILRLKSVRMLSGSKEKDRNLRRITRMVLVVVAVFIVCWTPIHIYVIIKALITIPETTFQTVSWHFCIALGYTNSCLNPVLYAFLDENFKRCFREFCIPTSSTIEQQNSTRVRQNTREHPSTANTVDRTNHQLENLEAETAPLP

Question: Which AC50 does the source give for CCOP(=O)(OCC)Oc1nc(Cl)c(Cl)cc1Cl here?
Answer: Its AC50 is 11.1 µM (active).

Question: With CCOc1cc(C(C)(C)C)ccc1C1COC(c2c(F)cccc2F)=N1 (stereo not drawn) as the compound, how does the outcome read?
Answer: Its outcome is “inactive”.

Question: Which outcome does the source give for CCCN(CC)CC1COC2(CCC(C(C)(C)C)CC2)O1 (stereo not drawn) here?
Answer: Its outcome is “inactive”.

Question: With COCC(C)N(C(=O)CCl)c1c(C)csc1C (stereo not drawn) as the compound, how does the outcome read?
Answer: Its outcome is “inactive”.

Question: With CCCC(=NOCC)C1=C(O)CC(CC(C)SCC)CC1=O (stereo not drawn) as the compound, how does the outcome read?
Answer: The outcome was “inactive”.

Question: With CCN(CC)C(=O)C(C)Oc1cccc2ccccc12 (stereo not drawn) as the compound, how does the outcome read?
Answer: The outcome was “inactive”.

System: NCBI gene 24521
Assay: NVS_IC_rKATPCh: NovaScreen (NVS) Ion Channel Assay for rat Potassium Channel, ATP-Sensitive (KATPCh) (AID 2283319)
Method in brief: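 Rat cortical membranes; radioligand binding at ATP-sensitive K channel site, filter-based scintillation counting 2 h after dosing. Single-point duplicate screen at 25 uM, hits rerun in concentration-response up to 50 uM; loss of signal versus DMSO.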

Question: For CCOc1cc(C(C)(C)C)ccc1C1COC(c2c(F)cccc2F)=N1 (stereo not drawn), which outcome is on record?
Answer: The outcome was “inactive”.

Question: Which outcome does the source give for COP(=O)(OC)O/C(C)=C/C(=O)N(C)C here?
Answer: Its outcome is “inactive”.

Question: With CC(C)N1C(=O)c2ccccc2NS1(=O)=O as the compound, how does the outcome read?
Answer: Its outcome is “inactive”.

Question: Which outcome does the source give for COP(=S)(OC)SCn1nnc2ccccc2c1=O here?
Answer: Its outcome is “inactive”.

System: not listed separately
Assay: NVS_IC_rCaDHPRCh_L: NovaScreen (NVS) Ion Channel Assay for rat Calcium Channel, Type L, Dihydropyridine Site (CaDHPRCh_L) (AID 2283320)
Method in brief: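 Radioligand binding to dihydropyridine site on rat cortical membranes, filter-based scintillation counting, 1 h after dosing. Screened in duplicate at 25 uM; actives rerun in concentration-response up to 50 uM. Loss of signal versus DMSO baseline.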

Question: For CC1(C)C(C=C(Cl)Cl)C1C(=O)OC(C#N)c1cccc(Oc2ccccc2)c1 (stereo not drawn), which AC50 is on record?
Answer: Its AC50 is 9.51 µM (active).

Question: With CO/N=C(/C1=NOCCO1)c1ccccc1Oc1ncnc(Oc2ccccc2Cl)c1F as the compound, how does the outcome read?
Answer: The outcome was “inactive”.

Question: For COC(=O)c1c(C(F)F)nc(C(F)(F)F)c(C2=NCCS2)c1CC(C)C, which outcome is on record?
Answer: Its outcome is “inactive”.

Question: For CCCCC(C#N)(Cn1cncn1)c1ccc(Cl)cc1 (stereo not drawn), which outcome is on record?
Answer: The outcome was “inactive”.

Question: For CCCCOCN(C(=O)CCl)c1c(CC)cccc1CC, which AC50 is on record?
Answer: Its AC50 is 9.86 µM (active).

Question: Which AC50 does the source give for CCOC(=O)C(C)OC(=O)c1cc(Oc2ccc(C(F)(F)F)cc2Cl)ccc1[N+](=O)[O-] (stereo not drawn) here?
Answer: Its AC50 is 25 µM (active).

Target: bovine Gamma-Aminobutyric Acid Type A Receptor BDZ, alpha 1 site (GABARa1), GABRA1 (gene 780973) (UniProt P08219)
Assay: NVS_LGIC_bGABARa1: NovaScreen (NVS) Ligand-Gated Ion Channel Assay for bovine Gamma-Aminobutyric Acid Type A Receptor BDZ, alpha 1 site (GABARa1) (AID 2283321)
Experimental: NVS_LGIC_bGABARa1 is a biochemical, single-readout assay that uses extracted gene-proteins from Bovine cortical membranes in a tissue-based cell-free assay. Measurements were taken 0.75 hour after chemical dosing in a 48-well plate.NVS_LGIC_bGABARa1 is one of one assay component(s) measured or calculated from the NVS_LGIC_bGABARa1 assay. It is designed to make measurements of radioligand binding, a form of binding reporter, as detected with scintillation counting signals by Filter-based radiodetection technology.Data from the assay component NVS_LGIC_bGABARa1 was analyzed into 1 assay endpoint. This assay endpoint, NVS_LGIC_bGABARa1, was analyzed in the positive analysis fitting direction relative to DMSO as the negative control and baseline of activity. Using a type of binding reporter, loss-of-signal activity can be used to understand changes in the binding as they relate to the gene GABRA1. Furthermore, this assay endpoint can be referred to as a primary readout, because the performed assay has only produced 1 assay endpoint. To generalize the intended target to other relatable targets, this assay endpoint is annotated to the ion channel intended target family, where the subfamily is ligand-gated ion channel.
Binding assays used specific radioligands (tritiated, iodinated) with non-radioactive competitive displacement ligands in agonist or antagonist protocols (as indicated) and various reference compounds and inhibitors to titrate specific binding to receptors and transporters. Most enzyme assays (CYPs, kinases, phosphatases, proteases, HDACs) used recombinant protein and specific substrates (fluorescence mostly, some colorimetric and radioactive) and inhibitors, followed by a biochemical separation of substrate and product. All assays for the biochemical HTS were initially run in duplicate at a single concentration (10 uM for CYP450 assays and 25 uM for all others). Assay-chemical combinations meeting a pre-defined threshold (e.g., 30% inhibition and other criteria defined below) were then run in singleton concentration-response format with maximum concentration of 20 uM for CYPs and 50 uM for all others. Each assay was run with positive and negative controls, and concurrent controls on every plate. The follow-up (secondary) screen tested active chemical-pairs in concentration series, as well as a few additional assays not tested in the primary screen, some selected negative inactives, and several cases re-run in the concentration series for confirmatory purposes.

Sequence of bovine Gamma-Aminobutyric Acid Type A Receptor BDZ, alpha 1 site (GABARa1), GABRA1 (gene 780973) (P08219 whole entry, looked up): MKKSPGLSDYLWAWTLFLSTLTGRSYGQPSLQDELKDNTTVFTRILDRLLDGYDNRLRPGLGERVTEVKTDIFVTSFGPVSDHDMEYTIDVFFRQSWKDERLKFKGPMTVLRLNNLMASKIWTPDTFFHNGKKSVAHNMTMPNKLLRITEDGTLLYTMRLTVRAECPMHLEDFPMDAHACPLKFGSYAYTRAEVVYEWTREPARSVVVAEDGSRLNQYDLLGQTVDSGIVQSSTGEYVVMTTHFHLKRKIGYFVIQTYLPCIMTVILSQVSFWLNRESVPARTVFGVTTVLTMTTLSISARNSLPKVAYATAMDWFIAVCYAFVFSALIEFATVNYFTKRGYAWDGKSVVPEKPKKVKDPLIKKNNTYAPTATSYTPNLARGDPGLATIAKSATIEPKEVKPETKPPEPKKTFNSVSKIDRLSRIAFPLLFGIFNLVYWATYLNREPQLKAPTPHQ

Question: For CS(=O)(=O)c1cc(C(F)(F)F)ccc1C(=O)c1cnoc1C1CC1, which outcome is on record?
Answer: The outcome was “inactive”.

Question: Which outcome does the source give for COP(=O)(OC)O/C(C)=C/C(=O)N(C)C here?
Answer: Its outcome is “inactive”.

Question: Which outcome does the source give for N#CN=C1SCCN1Cc1ccc(Cl)nc1 here?
Answer: Its outcome is “inactive”.

Question: Which AC50 does the source give for COP(=S)(OC)SCn1nnc2ccccc2c1=O here?
Answer: The AC50 was 10.1 µM (active).

Question: Which outcome does the source give for CC1(C)C(C(=O)OC(C#N)c2cccc(Oc3ccccc3)c2)C1(C)C (stereo not drawn) here?
Answer: The outcome was “inactive”.

Question: For Nc1c(Cl)c(F)nc(OCC(=O)O)c1Cl, which outcome is on record?
Answer: Its outcome is “inactive”.

Question: For O=C(Nc1ccccc1-c1ccc(Cl)cc1)c1cccnc1Cl, which outcome is on record?
Answer: The outcome was “inactive”.

Target: Sodium channel protein type 1 subunit alpha (Rattus norvegicus) (UniProt P04774)
Assay: NVS_IC_rNaCh_site2: NovaScreen (NVS) Ion Channel Assay for rat Sodium Channel, Site 2 (NaCh) (AID 2283322);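 note: hit means loss of radioligand binding signal relative to DMSO so AC50 marks displacement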
Method in brief: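 Membranes: rat forebrain. Format: competitive radioligand displacement, filter separation, scintillation readout, 1 h exposure. Primary screen in duplicate at 25 uM; actives retested in concentration series.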

Question: Which AC50 does the source give for CCCN(CC)CC1COC2(CCC(C(C)(C)C)CC2)O1 (stereo not drawn) here?
Answer: The AC50 was 0.822 µM (active).

Question: Which outcome does the source give for CC(C)C1(C)N=C(c2ncccc2C(=O)O)NC1=O (stereo not drawn) here?
Answer: The outcome was “inactive”.

Question: For Cn1c(-c2ccccc2)cc(-c2ccccc2)[n+]1C, which AC50 is on record?
Answer: The AC50 was 2.36 µM (active).

Question: With CCCCC(C#N)(Cn1cncn1)c1ccc(Cl)cc1 (stereo not drawn) as the compound, how does the AC50 read?
Answer: Its AC50 is 25 µM (active).

Question: For CC(C)(C)C(=O)C(Oc1ccc(Cl)cc1)n1cncn1 (stereo not drawn), which outcome is on record?
Answer: Its outcome is “inactive”.

Question: For Cc1cc(C)nc(Nc2ccccc2)n1, which outcome is on record?
Answer: The outcome was “inactive”.

Question: For N#Cc1c[nH]cc1-c1cccc2c1OC(F)(F)O2, which outcome is on record?
Answer: The outcome was “inactive”.

Question: Which outcome does the source give for CCN(CC)C(=O)C(C)Oc1cccc2ccccc12 (stereo not drawn) here?
Answer: The outcome was “inactive”.

Question: With N#Cc1c(Cl)cccc1Cl as the compound, how does the AC50 read?
Answer: Its AC50 is 38.2 µM (active).

Question: Which outcome does the source give for CCNC(=O)NC(=O)C(C#N)=NOC here?
Answer: Its outcome is “inactive”.
